Measured values from PubChem BioAssay AID1259240 (Keith Lab, Institute of Cancer Science, University of …, 2017).
Calls of active or inactive are those of the source. No stated cut-off is given here; in the data, active means fold change mostly below about -2 (no sharp cut-off); inactive means mostly above about -1.8.

Test: modulation of TERT promoter-driven luciferase – cell-based, luciferase reporter, human, primary screen (AID 1259240)
Details: A2780 TERT promoter luciferase reporter, 16 h; at 20 µM, fold versus average of vehicle-only wells

| Compound | fold change | outcome |
| --- | --- | --- |
| O=C1CC(c2cc(Br)cs2)c2cc3c(cc2N1)OCO3 (stereo not given) | 1.13 (inactive) | – |
| Cn1c(SCC(=O)Nc2ccc(F)cc2)nnc1-c1c[nH]c2ccccc12 | – | inactive |
| O=C1Nc2ccccc2/C1=C\c1cn(Cc2ccccc2F)c2ccccc12 | -1.04 (inactive) | – |
| COc1ccc(Cl)cc1N1CC(O)=C(c2nc3ccccc3c(=O)[nH]2)C1=N | – | inactive |
| CCCC1=NN2C(=N)/C(=C\c3ccc(SCc4ccco4)o3)C(=O)N=C2S1 | -1.68 (inactive) | – |
| Oc1oc(-c2ccccc2)nc1C=Nc1ccc(Cl)c2cccnc12 | – | inactive |
| Cc1ccc(NC(=O)CSc2nc3c(c(=O)[nH]2)CCC3)cc1F | – | inactive |
| CN(CC(=O)NC1CCCc2ccccc21)S(=O)(=O)c1ccc2c(c1)CCC(=O)N2 (stereo not given) | 1.18 (inactive) | – |
| COCCCN1CN=C(Nc2nc(C)c3ccc(C)cc3n2)NC1 | -1.94 (inactive) | – |
| O=S(=O)(c1cccc(-c2cn3ccccc3n2)c1)N1CCCCC1 | -1.03 (inactive) | – |
| C=CCn1c(Oc2ccc(C(=O)OC)cc2)nc2c1c(=O)n(C)c(=O)n2C | -2.04 (active) | – |
| Cc1ccc(N2CN=c3s/c(=C4\C(=O)Nc5ccccc54)c(=O)n3C2)cc1 | -1.33 (inactive) | – |
| CCOC(=O)C1CCCN(c2c(NC3CCN(C(=O)OCC)CC3)c(=O)c2=O)C1 (stereo not given) | 1.19 (inactive) | – |
| Cc1c(Cl)cccc1NS(=O)(=O)c1cccc2cccnc12 | -1.05 (inactive) | – |
| CCc1ccc(N2CC(O)=C(c3nc4ccccc4c(=O)[nH]3)C2=N)cc1 | – | inactive |
| CCCCCn1c(=O)[nH]c2c(c1=O)CCC2 | -1.18 (inactive) | – |
| CC1CCCN(C(=O)c2ccc3c(=O)n4c(nc3c2)CCCCC4)C1 (stereo not given) | 1.14 (inactive) | – |
| O=C(Cn1ncc2c3ccccc3n(Cc3ccc(Cl)cc3)c2c1=O)NC1CC1 | -1.11 (inactive) | – |
| CCCCC1=NN(C(=O)C(=O)Nc2ccc(Br)cc2)C(O)(C(F)(F)F)C1 (stereo not given) | 1.01 (inactive) | – |
| CCOC(=O)C1=C(CS(=O)(=O)c2ccc(C)c(C)c2)NC(=O)NC1c1ccc(Cl)cc1 (stereo not given) | 1.11 (inactive) | – |

| Compound | fold change | outcome |
| --- | --- | --- |
| Cc1nc2cc(-c3cccc(F)c3)nn2c(C)c1CCC(=O)N1CCc2ccccc21 | -2.84 (active) | – |
| CCOC(=O)N1CCC(Nc2c(N3CCCCC3C)c(=O)c2=O)CC1 (stereo not given) | 1.02 (inactive) | – |
| COc1ccccc1C(=O)[C@H]1C(=O)N[C@@]2(C)C[C@@H]1c1cccc(OC)c1O2 | -1.16 (inactive) | – |
| Cc1cccc2sc(NC(=O)c3ccc(CNc4c(NC5CCCC5)c(=O)c4=O)cc3)nc12 | -1.04 (inactive) | – |
| CCOC(=O)C1=C(CS(=O)(=O)c2ccc(C)cc2)NC(=O)NC1c1ccccc1 (stereo not given) | 1.64 (inactive) | – |
| Cc1cc(C(=O)N2CCC(C)CC2)on1 | 1.62 (inactive) | – |
| COc1ccc(/C=c2\sc3nc(-c4cc(OC)c(OC)c(OC)c4)nn3c2=O)c(OC)c1 | -1.26 (inactive) | – |
| CN(C)c1nc(C(N)=O)nc(N2CCOCC2)n1 | 1.62 (inactive) | – |
| CN(C)CCCN1C(=O)CSC1c1ccccc1 (stereo not given) | -1.42 (inactive) | – |
| COc1ccc(-c2nc(CSc3nc4c(c(=O)[nH]3)CCC4)c(C)o2)cc1 | – | inactive |
| CCCN1C(=O)C2(/C(=C(/O)c3ccc(C)cc3)C(=O)C(=O)N2CCOC)c2ccccc21 (stereo not given) | 1.26 (inactive) | – |
| COc1ccc(-c2c(C)oc3c(CN4CCN(C)CC4)c(O)ccc3c2=O)cc1OC | 1.39 (inactive) | – |
| COc1ccc(NC(=O)Nc2ccc3snnc3c2)cc1OC | 1.08 (inactive) | – |
| COc1ccc(NC(=O)Nc2c(C)n(C)n(-c3ccccc3)c2=O)cc1 | -1.33 (inactive) | – |
| O=C(Nc1cnn(Cc2ccc(F)cc2)c1)c1cc(C2CC2)on1 | -1.17 (inactive) | – |
| CC(C)Oc1ccc(C2CC(=O)Nc3cc4c(cc32)OCCO4)cc1 (stereo not given) | 1 (inactive) | – |
| CCOc1ccc2c(c1)CN(c1ccc(Cl)cc1)CO2 | -1.19 (inactive) | – |
| CN(C(=O)Cn1c(=O)n(CCCS(=O)(=O)C2CCCCC2)c(=O)c2ccccc21)c1ccccc1 | -1.1 (inactive) | – |
| CCC(CO)NS(=O)(=O)c1ccc(OC)c(-c2nnc3c4ccccc4c(C)nn23)c1 (stereo not given) | -1.69 (inactive) | – |
| COc1ccc(/C=C/c2nc3scc(-c4cccs4)c3c(=O)o2)cc1 | -1.6 (inactive) | – |
